Data from PubChem BioAssay.
Records with an inconclusive call do not appear. Activity calls are given as the source filed them.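 The calls were made as follows, unless noted: active = viability increase at or above a cutoff of the median across tested compounds plus 3 SD (cut at about 8.5% in these data, passing the limit was not always enough); inconclusive = some gains above the cutoff, reason not given; inactive = the rest.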

Legend:
[1] = Her2 expression decrease, cell viability multiplex – SKBR3 breast tumor cells, AlphaScreen, ATP viability, primary screen (AID 461;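 active = Her2 level under about 52% in both replicate screens, with viability over 70% of control, limit read from the data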;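 as to Her2 level: lower value means less Her2 protein in the cells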;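 as to viability: percent of carrier control wells set as 100% viability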); settings: SKBR3 Her2 protein level, 18-24 h, measured here: SKBR3 viability, ATP luminescence, at 10 µM
[2] = biological target: Receptor tyrosine-protein kinase erbB-2 (Homo sapiens) (UniProt P04626); test: as above; settings: 18-24 h, at 10 µM, stronger effect = lower value
Chain of Receptor tyrosine-protein kinase erbB-2 (Homo sapiens) (P04626 whole entry, looked up): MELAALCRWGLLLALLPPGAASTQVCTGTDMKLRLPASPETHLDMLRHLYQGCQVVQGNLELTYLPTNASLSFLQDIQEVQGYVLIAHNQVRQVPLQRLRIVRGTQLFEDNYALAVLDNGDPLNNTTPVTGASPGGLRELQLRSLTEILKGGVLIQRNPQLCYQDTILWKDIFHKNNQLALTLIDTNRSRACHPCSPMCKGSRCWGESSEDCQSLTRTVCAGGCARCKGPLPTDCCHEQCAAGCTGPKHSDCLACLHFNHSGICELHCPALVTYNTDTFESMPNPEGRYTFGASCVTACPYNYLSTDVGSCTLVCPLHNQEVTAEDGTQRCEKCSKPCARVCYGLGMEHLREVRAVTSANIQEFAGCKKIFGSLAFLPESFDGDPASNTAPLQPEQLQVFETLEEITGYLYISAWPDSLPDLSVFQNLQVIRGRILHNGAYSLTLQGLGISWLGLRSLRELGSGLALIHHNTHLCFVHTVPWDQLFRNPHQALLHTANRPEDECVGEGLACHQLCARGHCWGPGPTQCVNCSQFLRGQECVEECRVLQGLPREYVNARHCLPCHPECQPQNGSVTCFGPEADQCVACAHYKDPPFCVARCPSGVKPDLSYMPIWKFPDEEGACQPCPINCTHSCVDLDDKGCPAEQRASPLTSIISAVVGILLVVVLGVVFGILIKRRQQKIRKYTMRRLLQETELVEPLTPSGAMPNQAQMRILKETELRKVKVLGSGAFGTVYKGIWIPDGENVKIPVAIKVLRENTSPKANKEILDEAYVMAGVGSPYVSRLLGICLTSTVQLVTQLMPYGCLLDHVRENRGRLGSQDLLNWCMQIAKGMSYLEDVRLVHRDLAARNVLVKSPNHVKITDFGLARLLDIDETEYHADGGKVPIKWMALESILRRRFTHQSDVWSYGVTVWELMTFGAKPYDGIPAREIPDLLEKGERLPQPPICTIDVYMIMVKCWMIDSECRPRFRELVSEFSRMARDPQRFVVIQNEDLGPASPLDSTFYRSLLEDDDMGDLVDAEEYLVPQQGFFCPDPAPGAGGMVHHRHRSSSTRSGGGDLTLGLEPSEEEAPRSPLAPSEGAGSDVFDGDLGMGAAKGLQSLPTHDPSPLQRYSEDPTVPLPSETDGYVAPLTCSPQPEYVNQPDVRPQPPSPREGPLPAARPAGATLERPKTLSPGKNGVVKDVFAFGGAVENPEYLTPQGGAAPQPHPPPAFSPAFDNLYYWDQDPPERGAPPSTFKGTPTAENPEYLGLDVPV

[3] = reduced viability of SK-BR-3 breast cancer cells – cell-based, 24 h, human, pilot screen (AID 572;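 active = viability at or below 10% of carrier control in both of two separate runs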;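 also: compound exposure lasted between 18 and 24 h rather than exactly 24 h; 100% = carrier-treated control wells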); settings: SK-BR-3 viability, CellTiter-Glo luminescence, at 10 µM, stronger effect = lower value
[4] = HUVEC growth inhibition – cell-based, human, primary screen (AID 575;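 active = viability at or below 30% in both replicate assays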;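 also: 100% = median of untreated cell wells with 0.1% DMSO on each plate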); settings: HUVEC proliferation, CellTiter-Glo luminescence, 72 h; at 10 µM; stronger effect = lower value
[5] = H69AR cell proliferation blockers – human, duplicate replicates, primary screen (AID 580;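 active = viability at or under a set limit in both replicates, limit being median viability minus 3 SD, cut at about 48% in these data, passing the limit was not always enough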;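 also: 100% = mean luminescence of untreated wells and 0% = no signal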); settings: H69AR lung tumor cells viability, ATP luminescence, 72 h; at 10 µM; stronger effect = lower value
[6] = MRP1 drug-resistance reversers in H69AR cells – cell-based, doxorubicin co-treatment, pilot screen (AID 601;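 active = viability loss from added drug above about 55%, and viability with drug at most 40%, in both replicates, limit read from the data, passing the limit was not always enough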); settings: CellTiter-Glo, 72 h, at 10 µM; for differential viability (reversal): stronger effect = higher value
[7] = yeast transport mutant growth inhibition pilot in 384-well plates, post-Golgi transport modulator project (AID 636; in the data active = inhibition above about 31%); settings: absorbance 615 nm, about 18 h, stronger effect = higher value
[8] = growth suppression of yeast trafficking mutant, preliminary HTS, modulators of trafficking downstream of Golgi apparatus project, 1536-format plate, OD 615 nm (AID 637; in the data active = inhibition above about 30%); settings: yeast transport mutant growth, absorbance 615 nm, 18 h; stronger effect = higher value
[9] = S. cerevisiae growth inhibition in permissive medium (OD615), pilot counter-assay for S. cerevisiae lifespan shortening project, permissive growth control (AID 705;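 active = growth inhibition above 25% in both replicates, a cutoff set 3 SD above the mean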); settings: OD615, 24 h, at 10 µM, stronger effect = higher value
[10] = S. cerevisiae growth inhibition in restrictive medium, OD615, pilot screen, restrictive growth control, yeast lifespan reduction project (AID 706;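 active = growth inhibition above a set limit, 3 SD over mean compound inhibition, in both replicates, cut at about 43% in these data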;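 also: modified DeaD lifespan yeast strain shifted to restrictive glucose medium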); settings: OD615, 48 h, at 10 µM, stronger effect = higher value
[11] = doxorubicin toxicity protection in MRP-1 cells – H69AR cells, CellTiter-Glo, duplicate, MRP-1 activator project, pilot screen (AID 807); settings: H69AR viability with doxorubicin, CellTiter-Glo luminescence; at 10 µM; stronger effect = higher value;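 also: compound pretreatment 18-22 h then 72 h combined with doxorubicin; 0% = doxorubicin alone and 100% = vehicle without doxorubicin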
[12] = viability of HCT116 without oncogenic beta-catenin – human colon tumor cells, pilot screen (AID 823;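 active = cell viability at or below a set limit in both duplicate runs, the limit being the all-compound median minus 4 SD, cut at about 23% in these data, passing the limit was not always enough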;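 also: 0% = wells killed by 20 µM Hyamine and 100% = untreated DMSO cell wells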); settings: HCT116 beta-catenin knockout viability, CellTiter-Glo, 60 h; at 10 µM; stronger effect = lower value
[13] = viability of PTEN-null HCT116 cells – cell-based, HCT116 clonal line, CellTiter-Glo, pilot screen (AID 824;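 active = viability at or below 27.92% in each of two runs, the all-compound median minus 4 SD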;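 also: 0% = 20 µM Hyamine control and 100% = vehicle cell control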); settings: HCT116 PTEN-deleted viability, 60 h, at 10 µM, stronger effect = lower value
[14] = RAM pathway blockade in budding yeast – dse1pr::URA3 reporter, 5-FOA selection, pilot screen (AID 869;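 active = inhibition over a set limit, the all-compound mean plus 3 SD, in both replicate runs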;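 also: 0% = DMSO wells with no growth and 100% = 10 µM 1-NA-PP1 with full growth; RAM network block rescues cells from 5-FOA so hits raise OD615 growth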); settings: S. cerevisiae dse1pr::URA3 5-FOA growth, OD615, 2 d; at 10 µM; stronger effect = higher value; strain carries analog-sensitive mutant Cbk1 kinase
[15] = RAM signaling pathway blockade in yeast – S. cerevisiae, Pdr1DBD-CYC8 efflux-inhibited sensitized strain, primary screen (AID 1298;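 active = RAM network inhibition above 8.4% in each of two replicates, 3 SD over the compound average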;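 also: 0% = DMSO untreated cells without growth and 100% = 10 µM 1-NA-PP1 full growth; higher means more yeast growth rescued from 5-FOA killing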); settings: S. cerevisiae cbk1-as DSE1-URA3 strain, 5-FOA growth OD615, 2 d; at 50 µM; stronger effect = higher value
[16] = H69AR cells + 2 uM doxorubicin, measured here: viability with 2 uM doxorubicin, stronger effect = lower value
[17] = H69AR cells, compound alone cytotoxicity

CCCCN(C)C(=O)c1ccc(CS(=O)(=O)c2ccccc2C)o1
inactive: Her2 level [2] 86.5% | viability [3] 93% | viability [4] 120% | viability [5] 81.3% | differential viability (reversal) ([6]; H69AR cells + 2 uM doxorubicin) -5.93% | inhibition [7] 1.28% | inhibition [8] -2.17% | growth inhibition [9] 6.16% | growth inhibition [10] 14.7% | viability increase [11] -1.67% | viability [12] 93.8% | viability [13] 91.7% | inhibition [14] -0.45% | RAM network inhibition [15] 3.61%
87.2%: viability [6, 16]
93%: viability [1]
81.3%: viability [6, 17]

CCOC(=O)Cn1c(=O)c(-c2ccccc2N)nc2ccccc21
75.6%: viability [6, 17]
101%: viability [1]
81.7%: viability [6, 16]
inactive: Her2 level [2] 84.5% | viability [3] 101% | viability [4] 85.3% | viability [5] 75.6% | differential viability (reversal) ([6]; H69AR cells + 2 uM doxorubicin) -6.16% | inhibition [7] -5.6% | inhibition [8] -2% | growth inhibition [9] 2.3% | growth inhibition [10] 0.83% | viability increase [11] -1.72% | viability [12] 108% | viability [13] 98.8% | inhibition [14] 2.16% | RAM network inhibition [15] 3.47%

COc1ccc(NC(=O)CN(c2cc(C)cc(C)c2)S(=O)(=O)c2c(C)noc2C)cc1OC
73.6%: viability [6, 16]
inactive: Her2 level [2] 73% | viability [3] 89% | viability [4] 110% | viability [5] 88.2% | differential viability (reversal) ([6]; H69AR cells + 2 uM doxorubicin) 14.6% | inhibition [7] 0.26% | inhibition [8] -1.67% | growth inhibition [9] -9.49% | growth inhibition [10] -4.85% | viability increase [11] -2.49% | viability [12] 89% | viability [13] 92.5% | inhibition [14] 3.25% | RAM network inhibition [15] 5.58%
89%: viability [1]
88.2%: viability [6, 17]

COc1cc(NC(=O)CN(c2cc(C)cc(C)c2)S(=O)(=O)c2c(C)noc2C)cc(OC)c1
88.5%: viability [1]
inactive: Her2 level [2] 108% | viability [3] 88.5% | viability [4] 80.8% | viability [5] 83.8% | differential viability (reversal) ([6]; H69AR cells + 2 uM doxorubicin) -0.43% | inhibition [7] 0.9% | inhibition [8] -5% | growth inhibition [9] -14.8% | growth inhibition [10] -18.5% | viability increase [11] -4.92% | viability [12] 92.3% | viability [13] 87.5% | inhibition [14] 2.82% | RAM network inhibition [15] 4.61%
83.8%: viability [6, 17]
84.3%: viability [6, 16]

CCCn1c(OC)nc2c1c(=O)n(C)c(=O)n2C
inactive: Her2 level [2] 88.5% | viability [3] 89.5% | viability [4] 83.2% | viability [5] 94.4% | differential viability (reversal) ([6]; H69AR cells + 2 uM doxorubicin) 0.235% | inhibition [7] -2.53% | inhibition [8] -2.5% | growth inhibition [9] -10.7% | growth inhibition [10] -9.12% | viability increase [11] 0.06% | viability [12] 107% | viability [13] 97% | inhibition [14] 2.22% | RAM network inhibition [15] 2.06%
94.4%: viability [6, 17]
94.1%: viability [6, 16]
89.5%: viability [1]

CC(=O)NC(CCS(C)(=O)=O)C(=O)Nc1cc(C)on1 (stereo not given)
99.1%: viability [6, 17]
92.1%: viability [6, 16]
119%: viability [1]
inactive: Her2 level [2] 106% | viability [3] 119% | viability [4] 105% | viability [5] 99.1% | differential viability (reversal) ([6]; H69AR cells + 2 uM doxorubicin) 7% | inhibition [7] -4.67% | inhibition [8] 0% | growth inhibition [9] -14.1% | growth inhibition [10] -22.3% | viability increase [11] 1% | viability [12] 104% | viability [13] 95.7% | inhibition [14] 1.99% | RAM network inhibition [15] 0.32%

O=C(NC1CCN(Cc2ccccc2)CC1)C1CCN(S(=O)(=O)c2cccc3cccnc23)CC1
96.5%: viability [1]
102%: viability [6, 17]
inactive: Her2 level [2] 97.5% | viability [3] 96.5% | viability [4] 86.9% | viability [5] 102% | differential viability (reversal) ([6]; H69AR cells + 2 uM doxorubicin) 1.09% | inhibition [7] -0.13% | inhibition [8] -2.62% | growth inhibition [9] 5.75% | growth inhibition [10] 1.73% | viability increase [11] 1.84% | viability [12] 88.3% | viability [13] 96% | inhibition [14] -0.18% | RAM network inhibition [15] 1.59%
101%: viability [6, 16]

CCOc1cc(C2NC(=O)NC(O)(C(F)(F)F)C2C(=O)c2ccccc2)ccc1OC (stereo not given)
108%: viability [1]
96.6%: viability [6, 16]
inactive: Her2 level [2] 110% | viability [3] 108% | viability [4] 104% | viability [5] 102% | differential viability (reversal) ([6]; H69AR cells + 2 uM doxorubicin) 5.23% | inhibition [7] -4.46% | inhibition [8] -8.2% | growth inhibition [9] -0.49% | growth inhibition [10] 19.4% | viability increase [11] -0.8% | viability [12] 109% | viability [13] 97.8% | inhibition [14] 0.24% | RAM network inhibition [15] 0.2%
102%: viability [6, 17]

Cc1c(C#N)c2ccccc2n1CC(=O)N1CCc2ccccc2C1
inactive: Her2 level [2] 120% | viability [3] 102% | viability [4] 93.5% | viability [5] 94.9% | differential viability (reversal) ([6]; H69AR cells + 2 uM doxorubicin) 2.7% | inhibition [7] 6.67% | inhibition [8] -3.17% | growth inhibition [9] -1.57% | growth inhibition [10] -2.33% | viability increase [11] -3.16% | viability [12] 92.9% | viability [13] 92.7% | inhibition [14] 2.05% | RAM network inhibition [15] 4.34%
94.9%: viability [6, 17]
102%: viability [1]
92.2%: viability [6, 16]

S=c1[nH]nc(-c2ccccc2)n1C1C=CCCC1 (stereo not given)
95.5%: viability [1]
84.4%: viability [6, 16]
inactive: Her2 level [2] 104% | viability [3] 95.5% | viability [4] 97.4% | viability [5] 85% | differential viability (reversal) ([6]; H69AR cells + 2 uM doxorubicin) 0.65% | inhibition [7] 1.56% | inhibition [8] -6.33% | growth inhibition [9] 2.92% | growth inhibition [10] -1.09% | viability increase [11] -1.61% | viability [12] 102% | viability [13] 101% | inhibition [14] 1.67% | RAM network inhibition [15] 2.63%
85%: viability [6, 17]
